Here are results for 29 molecules from PubChem BioAssay.

Active and inactive are the calls of the source. No rule for the calls is given here.

This assay is described as follows: inhibitors of hydroxyurea-induced Chk1 phosphorylation, primary screen, imaging, HeLa, phospho-Chk1 nuclear intensity (AID 1187). Also: test concentration not given here. Particulars: hydroxyurea-induced phospho-Chk1 immunofluorescence imaging, higher = more signal.
With `COc1cc(CO)cc(I)c1O[C@H]1C=C(C(=O)NCCO)C[C@@H]2O[C@H]12`, the z-score is 0.361 (inactive).
Next, `CCCC=C(CCC)[C@@H](NC(=O)OCC(C)C)c1ccc(C(=O)OC)cc1`: -0.598 (inactive).
Next, `COC(=O)[C@@]1(Cc2ccc(F)cc2)[C@H]2c3cc(C(=O)N(C)C)n(CCc4ccc(O)c(O)c4)c3C[C@H]2CN1C(=O)c1ccccc1`: 0.0787 (inactive); `CC(C)=CCCC(C)=CC(O)C1C=CC2C(=O)NC(=O)C2N1Nc1ccc(Cl)cc1Cl` (centres undefined): 0.848 (inactive).
To `Cc1ccc(F)cc1S(=O)(=O)N[C@H]1CCN(Cc2ccc(OC(C)C)cc2)C1` belongs 0.581 (inactive); to `COCCOC(=O)N1C(=O)[C@@]2(c3cc(C#CCCO)ccc31)[C@H](c1ccccc1OCCO)N1[C@H](c3ccccc3)[C@H](c3ccccc3)OC(=O)[C@H]1[C@@H]2C(N)=O`, -0.0408 (inactive).
Regarding `COc1ccc(C(O)C2C=CC3C(=O)NC(=O)C3N2Nc2ccc(Cl)cc2Cl)c2ccccc12` (centres undefined), the z-score was 0.175 (inactive).
Next, `COc1ccc(C(=O)Nc2cccc(CN3C(=O)[C@]4(O[C@H](CC(=O)N5Cc6ccccc6C[C@H]5CO)[C@@H]([Si](C)(C)c5ccc(OC)cc5)[C@@H]4C)c4ccccc43)c2)cc1`: 0.835 (inactive); `C=CCNC(=O)[C@@H]1[C@H]2C(=O)O[C@H](c3ccccc3)[C@H](c3ccccc3)N2[C@H](c2ccc(OCCO)cc2)[C@@]12C(=O)Nc1ccc(C#CC3(O)CCCCCC3)cc12`: -0.271 (inactive).
Next, `C=CC[C@]1(C(=O)NCC(O)CO)COC(c2ccc(OCCCO)cc2)=N1` (some centres undefined): -0.553 (inactive); `C=CCC(OC(C)=O)[C@@H]1[C@@H](N(Cc2ccc(-c3cccc(C(F)(F)F)c3)o2)C(=O)c2ccc(-c3ccccc3)cc2)c2cc(OCCCO)ccc2N1C(=O)c1ccc2ccccc2c1` (some centres undefined): 0.766 (inactive); `C=CC[C@@]1(C(=O)N(C)C)N=C(c2ccc(OCCCO)cc2)O[C@@H]1c1ccccc1CN=[N+]=[N-]`: -0.052 (inactive).
Next, `COc1ccc(C#Cc2ccc3c(c2)[C@]2(C(=O)N3)[C@H](C(=O)O)[C@H]3C(=O)O[C@H](c4ccccc4)[C@H](c4ccccc4)N3[C@@H]2c2ccccc2OCCO)cc1`: 0.175 (inactive); `COC(=O)[C@]1(CCC(=O)OC(C)(C)C)N=C(c2ccc(OCCCO)cc2)O[C@@H]1c1ccccc1N=[N+]=[N-]`: 0.562 (inactive); `CN1C(=O)C2C=CC(C(O)c3ccc(-c4ccccc4)s3)N(NC(=O)OC(C)(C)C)C2C1=O` (centres undefined): 0.239 (inactive).
On to `O=C1O[C@@H](c2ccccc2)[C@@H](c2ccccc2)N2[C@@H](c3ccc(OCCO)cc3)[C@]3(C(=O)Nc4ccc(C#CC5(O)CCCCCC5)cc43)[C@@H](C(=O)O)[C@H]12`, for which the z-score was 0.0604 (inactive).
In the case of `C=CCN1C(=O)[C@]2(O[C@H](CCn3cc([C@H](O)c4ccccc4)nn3)[C@@H]([Si](C)(C)c3ccc(OC)cc3)[C@@H]2C)c2cc(NC(=O)c3ccc(OC)cc3)ccc21`, the z-score was 0.0018 (inactive).
Next, `CC(C)N1C(=O)C[C@@](C(=O)NCCN2CCOCC2)(c2ccc([N+](=O)[O-])cc2)[C@H]1c1ccc(CO)cc1`: 0.451 (inactive); `COC(=O)[C@@]1(Cc2ccccc2)[C@H]2c3cc(C(=O)N(C)C)n(CCSC(=N)N)c3C[C@H]2CN1C(=O)c1ccccc1`: 0.849 (inactive).
Next, `CCCc1cc2c(n1CCc1ccc(Cl)cc1)C(C)C1CN(C(=O)c3ccccc3)C(C)(C(=O)OC)C21` (centres undefined): 0.692 (inactive).
Next, `O=C1C=C(c2ccccc2)C(=O)C2=C1CC([C@H]1Oc3ccccc3S(=O)(=O)N3CCC[C@@H]13)=CC2`: 0.334 (inactive); `CC(C)(C)N1CC=CC23O[C@@H]4C=CCCOC(=O)C4[C@H]2C(=O)N(CCCCCCO)[C@@H]3C1=O` (some centres undefined): 0.222 (inactive).
Consider `O=C(NC1CC1)[C@@H]1c2ccccc2C(=O)N(Cc2cc(C(F)(F)F)cc(C(F)(F)F)c2)[C@H]1c1ccc(CO)cc1`, for which the z-score was -0.394 (inactive).
To `C=CCC(OC(C)=O)[C@@H]1[C@@H](N(Cc2cccc3ccccc23)C(=O)c2ccc(-c3ccccc3)cc2)c2cc(OCCCO)ccc2N1C(=O)Cc1ccc2ccccc2c1` (some centres undefined) belongs 0.582 (inactive); to `O=C1c2ccccc2[C@@]2(Cc3ccccc3N(Cc3ccccc3)C2=O)[C@H](c2ccc(CO)cc2)N1Cc1ccccc1Cl`, 0 (inactive).
`CC1CC/C=C\[C@H]2OC34C=CCN(C(C)(C)C)C(=O)[C@H]3N(CCCO)C(=O)[C@@H]4C2C(=O)O1` (some centres undefined): the z-score was -0.248 (inactive).
To `O=C1C[C@@](C(=O)O)(c2ccc([N+](=O)[O-])cc2)[C@@H](c2ccc(CO)cc2)N1C1CCCCC1` belongs 0.0584 (inactive); to `C=C(COC)/C(=C/C[C@H](OC(C)=O)c1ccccc1OCCO)c1cc(C(=O)OC)ccc1OC`, -1.14 (inactive).
Consider `CC(C)N1C(=O)c2ccccc2[C@](C)(C(=O)NCC(F)(F)F)[C@@H]1c1ccc(CO)cc1`, for which the z-score is 0.462 (inactive).
